Measured values taken from PubChem BioAssay (Tox21).
Records with an inconclusive call do not appear. A call without a number means that no potency is given here. Unmarked numbers belong to inactive results. Calls of active or inactive are those of the source. Calls follow the shape of the dose curve; as a rule, active = well fitted curve in the direction sought with a large enough effect in the repeat runs; inconclusive = weak or mixed curves; inactive = no such curve, though single readings can be large; an effect the other way counts as inactive or inconclusive. Positions of bridges follow the written chain, without caps; N, C: chain ends. Non-standard residues stand in square brackets, D forms with d. Residues, ends and D or L forms follow the SMILES beside them. hArg = N=C(N)NCCCC[C@H](N)C(=O)O; Mpa = O=C(O)CCS

How the values were obtained:
[1] = qHTS assay to identify small molecule antagonists of the retinoid acid receptor (RAR) signaling pathway - cell viability counter screen (AID 1159551); also: nearly all actives have a fitted effect of over 35% in size
Outline: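 Seed C3RL4 cells; next day add compound, then retinol to 1 uM final; incubate 6 h at 37 C; add CellTiter-Glo; read luminescence after 30 min at RT.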

[2] = qHTS assay to identify small molecule antagonists of the retinoic acid receptor (RAR) signaling pathway (AID 1159552; also: nearly all actives have a fitted effect of over 50% in size)
Outline: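 C3RL4 RARE-luc cells, overnight plating; retinol 1 uM final added right after compound; 6 hr 37 C; luciferase read at 30 min RT.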

[3] = qHTS assay to identify small molecule agonists of the retinoic acid receptor (RAR) signaling pathway (AID 1159553)
Outline: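 Activation of retinol signaling was monitored via a RARE luciferase reporter in C3RL4 cells. After 6 hr compound treatment at 37 C, detection reagent was added for 30 min at room temperature before luminescence reading.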

[4] = qHTS assay to identify small molecule antagonists of the estrogen related receptor (ERR) signaling pathway from Tox21 library - cell viability counter screen (AID 1224834); also: nearly all actives have a fitted effect of over 30% in size
Outline: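 CellTiter-Fluor fluorescence measured; ERR cells; 17.5 h compound incubation at 37 C; 30 min reagent step.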

[5] = qHTS assay to identify small molecule agonists of the constitutive androstane receptor (CAR) signaling pathway - cell viability counter screen (AID 1224836); also: series mostly up to about 92 µM; nearly all actives have a fitted effect of over 45% in size
Outline: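 Using CellTiter-Fluor, viability of HepG2 cells harbouring hCAR and CYP2B6-2.2kb was measured following 23 h incubation with a 15-concentration compound series plus PK11195 (0.75 uM final).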

[6] = qHTS assay to identify small molecule antagonists of the constitutive androstane receptor (CAR) signaling pathway - cell viability counter screen (AID 1224837); also: series mostly up to about 92 µM; nearly all actives have a fitted effect of over 45% in size
Outline: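 Using CellTiter-Fluor, viability is scored in HepG2 cells stably carrying hCAR and a 2.2kb CYP2B6 reporter after 23 hr compound exposure across 15 concentrations, with CITCO present at 50 nM.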

[7] = molecular target: Nuclear receptor subfamily 1 group I member 3 (Homo sapiens) (UniProt Q14994); assay: qHTS assay to identify small molecule antagonists of the constitutive androstane receptor (CAR) signaling pathway (AID 1224838);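 also: HepG2 cells stably expressing hCAR with CYP2B6 luciferase reporter stimulated by CITCO; nearly all actives have a fitted effect of over 40% in size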; also: potency is read from the fitted curve at half-maximal effect
Nuclear receptor subfamily 1 group I member 3 (Homo sapiens), sequence (Q14994 whole entry, looked up): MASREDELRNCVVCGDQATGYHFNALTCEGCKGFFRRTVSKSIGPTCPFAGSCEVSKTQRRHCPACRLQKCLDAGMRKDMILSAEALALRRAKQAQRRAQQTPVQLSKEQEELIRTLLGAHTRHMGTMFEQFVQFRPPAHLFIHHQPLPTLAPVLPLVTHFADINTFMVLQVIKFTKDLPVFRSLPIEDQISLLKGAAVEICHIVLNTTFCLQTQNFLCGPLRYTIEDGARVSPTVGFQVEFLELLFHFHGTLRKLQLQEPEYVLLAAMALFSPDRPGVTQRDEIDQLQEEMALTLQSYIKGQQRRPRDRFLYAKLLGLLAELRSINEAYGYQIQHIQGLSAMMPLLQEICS
Outline: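 Reporter luminescence was quantified after 24 h exposure of hCAR/CYP2B6-2.2kb double-stable HepG2 cells to compounds at 15 concentrations in the presence of 50 nM CITCO final.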

[8] = molecular target: Luciferin 4-monooxygenase (Photinus pyralis) (UniProt P08659); assay: qHTS assay to identify small molecule inhibitors of firefly luciferase (AID 1224835); also: series mostly up to about 120 µM; nearly all actives have a fitted effect of over 25% in size
Luciferin 4-monooxygenase (Photinus pyralis), sequence (P08659 whole entry, looked up): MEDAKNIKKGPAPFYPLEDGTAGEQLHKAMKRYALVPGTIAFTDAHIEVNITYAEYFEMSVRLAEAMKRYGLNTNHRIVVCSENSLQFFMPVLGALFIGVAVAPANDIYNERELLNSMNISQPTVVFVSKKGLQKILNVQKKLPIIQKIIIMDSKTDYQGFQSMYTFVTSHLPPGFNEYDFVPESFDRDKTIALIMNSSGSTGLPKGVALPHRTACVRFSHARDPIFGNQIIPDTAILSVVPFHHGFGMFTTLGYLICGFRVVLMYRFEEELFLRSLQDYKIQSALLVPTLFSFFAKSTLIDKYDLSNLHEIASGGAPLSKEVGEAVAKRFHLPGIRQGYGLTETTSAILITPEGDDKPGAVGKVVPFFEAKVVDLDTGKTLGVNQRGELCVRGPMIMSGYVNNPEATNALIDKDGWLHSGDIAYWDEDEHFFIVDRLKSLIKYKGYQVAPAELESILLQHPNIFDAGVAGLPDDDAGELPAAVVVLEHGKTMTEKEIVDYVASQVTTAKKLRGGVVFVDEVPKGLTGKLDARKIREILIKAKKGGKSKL
Outline: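 Inhibition of purified Photinus luciferase is measured by luminescence. Substrate levels (D-luciferin, ATP) sit at their KM values. Each compound is tested in a concentration series.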

[9] = molecular target: Nuclear receptor subfamily 1 group I member 3 (Homo sapiens) (UniProt Q14994); assay: qHTS assay to identify small molecule agonists of the constitutive androstane receptor (CAR) signaling pathway (AID 1224839);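 also: HepG2 cells stably carrying human CAR and a CYP2B6 luciferase reporter; series mostly up to about 92 µM; nearly all actives have a fitted effect of over 15% in size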
Outline: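 Double-stable HepG2 cells (hCAR, CYP2B6-2.2kb) seeded 4 h before compound addition. Exposure 24 h with 0.75 uM PK11195 final. Luciferase detected by ONE-Glo.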

Structure (SMILES) | outcome [1] | outcome [2] | Potency [3] | outcome [4] | outcome [5] | outcome [6] | Potency [7] | Potency [8] | Potency [9] | activity change, negative = cytotoxicity [1] | viability change, negative = cytotoxic [4] | viability change, negative = cytotoxic [5] | activity change, negative = cytotoxicity [6] | activity, negative = inhibition [7]
OC1(c2ccc(Cl)cc2)CCNCC1 | inactive | inactive | inactive | inactive | inactive | inactive | inactive | – | – | – | – | – | – | –
CC(C)C1OCCN1CCOC(=O)NCCCCCCNC(=O)OCCN1CCOC1C(C)C (stereo not given) | inactive | inactive | inactive | inactive | inactive | inactive | inactive | inactive | inactive | – | – | – | – | –
CC(C)OC(=O)OCOP(=O)(CO[C@H](C)Cn1cnc2c(N)ncnc21)OCOC(=O)OC(C)C | – | inactive | inactive | inactive | inactive | inactive | 2.37 µM (active) | inactive | inactive | – | – | – | – | –
O=C(CCCl)NCCc1ccccc1 | inactive | – | inactive | inactive | inactive | inactive | inactive | inactive | inactive | – | – | – | – | –
CC(C)Cn1cnc2c1c(=O)n(C)c(=O)n2C | inactive | inactive | inactive | inactive | inactive | inactive | inactive | inactive | inactive | – | – | – | – | –
Fc1ccccc1 | inactive | inactive | inactive | inactive | inactive | inactive | inactive | inactive | inactive | – | – | – | – | –
C=C(C)c1cccc(C(C)(C)N=C=O)c1 | inactive | inactive | inactive | inactive | inactive | inactive | 7.7 µM (active) | inactive | inactive | – | – | – | – | –
CCOc1cccc(N)c1 | inactive | inactive | inactive | inactive | inactive | inactive | inactive | inactive | inactive | – | – | – | – | –
COc1ccc2c(c1)c1c3n2CCN(C)C3=NCC1 | inactive | inactive | inactive | inactive | inactive | inactive | inactive | inactive | inactive | – | – | – | – | –
CCCCCCCCCCCCCCCCCCOCCO | – | – | inactive | – | – | – | – | – | – | -1.36% [at 19 µM] | -3.06% [at 19 µM] | -7.83% [at 19 µM] | 0.177% [at 19 µM] | -10.5% [at 19 µM]
CN(C)CCOC(=O)C(c1ccccc1)C1(O)CCCC1 (stereo not given) | inactive | inactive | inactive | inactive | inactive | inactive | inactive | – | – | – | – | – | – | –
Cc1ccc(C(C)NC(=O)[C@@H](NC(=O)OC(C)C)C(C)C)cc1 (stereo not given in full) | inactive | – | inactive | inactive | inactive | inactive | inactive | – | inactive | – | – | – | – | –
CCOC(=O)CC1(C)OCC(C)O1 (stereo not given) | inactive | inactive | inactive | inactive | inactive | inactive | inactive | inactive | inactive | – | – | – | – | –
CCC(C(=O)OCCN1CCOC(c2ccccc2)C1C)c1ccccc1 (stereo not given) | inactive | inactive | inactive | inactive | inactive | inactive | inactive | inactive | inactive | – | – | – | – | –
Cn1nnc2c(C(N)=O)ncn2c1=O | inactive | – | inactive | inactive | inactive | inactive | inactive | inactive | – | – | – | – | – | –
COC(=O)c1cccc(Cl)c1 | inactive | inactive | inactive | inactive | inactive | inactive | inactive | inactive | inactive | – | – | – | – | –
O=C(CN1CCNCC1)NC1CCCCC1 | – | inactive | inactive | inactive | inactive | inactive | inactive | inactive | inactive | – | – | – | – | –
NC(=O)[C@@H]1CSSCCC(=O)N[C@@H](CCCCN=C(N)N)C(=O)NCC(=O)N[C@@H](CC(=O)O)C(=O)N[C@@H](Cc2c[nH]c3ccccc23)C(=O)N2CCC[C@H]2C(=O)N1 ([Mpa][hArg]GDWPC-NH2; disulfide 1-7) | – | inactive | inactive | inactive | inactive | inactive | inactive | inactive | inactive | – | – | – | – | –
Cc1c(N)cccc1Cl | inactive | inactive | inactive | inactive | inactive | inactive | inactive | inactive | inactive | – | – | – | – | –
COc1ccc(CCO)cc1 | inactive | – | inactive | inactive | inactive | inactive | inactive | inactive | inactive | – | – | – | – | –
Cc1ccc(N)cc1S(=O)(=O)O | – | inactive | inactive | inactive | inactive | inactive | inactive | inactive | inactive | – | – | – | – | –
C/C(=C1\CCOC(=O)S1)N(C=O)Cc1cnc(C)nc1N | – | – | inactive | inactive | inactive | inactive | inactive | inactive | inactive | – | – | – | – | –
CC(O)COC(C)(C)C (stereo not given) | inactive | inactive | inactive | inactive | inactive | inactive | inactive | – | inactive | – | – | – | – | –
COC(=O)c1cc(Cl)cc(Cl)c1 | inactive | – | inactive | inactive | inactive | inactive | inactive | inactive | – | – | – | – | – | –
O=C(Cl)c1ccccc1[N+](=O)[O-] | inactive | – | inactive | inactive | inactive | inactive | inactive | – | inactive | – | – | – | – | –
CCCCCCCCCCCCCBr | inactive | inactive | inactive | inactive | inactive | inactive | inactive | inactive | inactive | – | – | – | – | –
